Test systems include SK-MEL-2 melanoma; EKVX NSCLC; SN12C renal; UO-31 renal; TK-10 renal; ACHN renal; CAKI-1 renal; A498 renal; CCRF-CEM leukemia; MOLT-4 leukemia; SR leukemia; RPMI-8226 leukemia; OVCAR-8 ovarian; OVCAR-5 ovarian; OVCAR-4 ovarian; SK-OV-3 ovarian; IGROV1 ovarian; OVCAR-3 ovarian; HS 578T breast; NCI/ADR-RES ovarian.
Common to all, as to experiment: NCI-60 one-dose screen, 48 h (100 = growth as untreated, 0 = no growth, -100 = all killed)
Settings in all cases: 10 µM unless noted

Structures are written as SMILES. This is part of a sample that, as a whole, favours compounds with a hit. Of some 83,000 tested, about 20% had one in any assay.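 Assay: single dose, 48 h. Readout: percent growth (0 = no net growth; negative = cell death). Active: <10.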 A number with no mark means an inactive call. Active and inactive are the calls of the source.

For `CCN1CCN(CC(=O)Nc2ccc(-c3cn4c(n3)sc3cc(Oc5ccnc(C(=O)NC)c5)ccc34)cc2)CC1`, the growth in the assay with SK-MEL-2 melanoma is 42.5%; with EKVX NSCLC, 100%; in the assay on SN12C renal, 85.9%; in the assay on UO-31 renal it was 60.1%; in the assay with TK-10 renal, 89.5%; in the assay on ACHN renal, 73.2%. In addition, the growth is 67.4% in the assay on CAKI-1 renal; 81.8% with A498 renal; 44.9% in the assay with CCRF-CEM leukemia; 60.6% in the assay with MOLT-4 leukemia; -16.9% (active) in the assay with SR leukemia; 59.2% in the assay with RPMI-8226 leukemia. Further, the growth in the assay with OVCAR-8 ovarian was 92.4%; with OVCAR-5 ovarian, 91.2%; with OVCAR-4 ovarian, 87.5%; in the assay with SK-OV-3 ovarian, 44.8%; with IGROV1 ovarian, 84.8%; in the assay on OVCAR-3 ovarian, 88.8%. The growth was 94% in the assay on HS 578T breast and 89% in the assay on NCI/ADR-RES ovarian.

For `COc1ccc(NC(=O)Nc2ccc(OCCCCCC(=O)NO)cc2)cc1`, the growth is 79.9% with SK-MEL-2 melanoma; 121% in the assay with EKVX NSCLC; 97% in the assay with SN12C renal; 87.4% with UO-31 renal; 89.3% with TK-10 renal; 107% with ACHN renal. Further, the growth in the assay with CAKI-1 renal is 93.5%; in the assay on A498 renal it was 85.2%; in the assay on CCRF-CEM leukemia, 85.6%; in the assay on MOLT-4 leukemia, 85.6%; in the assay with SR leukemia, 71.6%; in the assay with RPMI-8226 leukemia, 97.8%. Also, the growth is 87.8% in the assay on OVCAR-8 ovarian; 113% in the assay on OVCAR-5 ovarian; 122% in the assay with OVCAR-4 ovarian; 97.1% in the assay on SK-OV-3 ovarian; 115% in the assay with IGROV1 ovarian; 103% in the assay on OVCAR-3 ovarian. Also, the figures for the growth in the assay on HS 578T breast and in the assay with NCI/ADR-RES ovarian were 94.1% and 99.6%, respectively.

Turning to `Cc1ncc(C(=O)Nc2ccc(CN3CCN(C)CC3)c(C(F)(F)F)c2)cc1C#Cc1cnc(N)c2ncccc12`, the growth with SK-MEL-2 melanoma is -29.8% (active); in the assay with EKVX NSCLC it was 42.8%; in the assay with SN12C renal, -20.3% (active); in the assay on UO-31 renal, -9.37% (active); in the assay on TK-10 renal, 46.3%; with ACHN renal it was 0.608% (active). The growth was 7.54% (active) in the assay with CAKI-1 renal; -6.89% (active) in the assay on A498 renal; -1.21% (active) with CCRF-CEM leukemia; -24.9% (active) in the assay with MOLT-4 leukemia; -33.9% (active) in the assay on SR leukemia; -26.2% (active) with RPMI-8226 leukemia. In addition, the growth with OVCAR-8 ovarian is -24.7% (active); in the assay on OVCAR-5 ovarian, 49.8%; with OVCAR-4 ovarian, -6.15% (active); in the assay with SK-OV-3 ovarian it was 0.896% (active); with IGROV1 ovarian, 10.4%; with OVCAR-3 ovarian, 55.4%. Moreover, the results for the growth with HS 578T breast and with NCI/ADR-RES ovarian were 24.2% and 33.2%, respectively.

As to `COc1cc(Cl)c(C)cc1NC(=O)c1cc2ccccc2cc1O`, the growth was -33.1% (active) in the assay with SK-MEL-2 melanoma; 0.938% (active) with EKVX NSCLC; 8.39% (active) with SN12C renal; 0.513% (active) in the assay with UO-31 renal; 6.75% (active) in the assay with TK-10 renal; 4.34% (active) in the assay with ACHN renal. Besides, the growth is -12.7% (active) with CAKI-1 renal; -9.59% (active) in the assay with A498 renal; 7.39% (active) in the assay on CCRF-CEM leukemia; 17.5% with MOLT-4 leukemia; 8.6% (active) with SR leukemia; 7.23% (active) in the assay on RPMI-8226 leukemia. The growth in the assay with OVCAR-8 ovarian is 11.9%; in the assay with OVCAR-5 ovarian, 20%; with OVCAR-4 ovarian, 20.7%; with SK-OV-3 ovarian it was 14.8%; in the assay on IGROV1 ovarian it was 11.9%; in the assay with OVCAR-3 ovarian, 6.37% (active). Further, the growth in the assay with HS 578T breast is 23.8%; with NCI/ADR-RES ovarian, 0.336% (active).

As to `N=c1c(S(=O)(=O)c2ccccc2)cc2c(=O)n3ccccc3nc2n1CC1CCCO1` (stereo not given), the growth with SK-MEL-2 melanoma is 112%; in the assay with EKVX NSCLC it was 107%; in the assay with SN12C renal, 96.8%; with UO-31 renal, 56.4%; with TK-10 renal, 114%; in the assay with ACHN renal, 103%. The growth in the assay on CAKI-1 renal was 85.2%; in the assay with A498 renal it was 84.1%; in the assay with CCRF-CEM leukemia it was 109%; in the assay with MOLT-4 leukemia it was 102%; with SR leukemia it was 106%; in the assay with RPMI-8226 leukemia it was 109%. Also, the growth in the assay with OVCAR-8 ovarian was 116%; with OVCAR-5 ovarian, 89.8%; in the assay with OVCAR-4 ovarian it was 99.9%; in the assay with SK-OV-3 ovarian, 99.3%; in the assay with IGROV1 ovarian, 102%; in the assay with OVCAR-3 ovarian, 108%. Also, the values for the growth in the assay on HS 578T breast and in the assay with NCI/ADR-RES ovarian were 104% and 98.7%, respectively.

Consider `Fc1cc(Nc2ccc3c(OCCCN4CCOCC4)cccc3n2)ccc1Cl`, for which the growth is 88.8% in the assay with SK-MEL-2 melanoma; 39.9% in the assay on EKVX NSCLC; 62.6% with SN12C renal; 33.3% in the assay on UO-31 renal; 66.1% in the assay with TK-10 renal; 52.6% with ACHN renal. The growth was 54.8% in the assay with CAKI-1 renal; 54.4% in the assay on A498 renal; 29.2% in the assay with CCRF-CEM leukemia; 3.8% (active) in the assay with MOLT-4 leukemia; 10.7% with SR leukemia; 4.49% (active) in the assay with RPMI-8226 leukemia. The growth is 73.5% with OVCAR-8 ovarian; 33.5% in the assay with OVCAR-5 ovarian; 53.1% in the assay on OVCAR-4 ovarian; 67.7% with SK-OV-3 ovarian; 36.2% in the assay on IGROV1 ovarian; 65.1% in the assay with OVCAR-3 ovarian. Also, the values for the growth in the assay on HS 578T breast and with NCI/ADR-RES ovarian were 40.1% and 48.5%, respectively.

For the molecule `C=CCOC(=O)C1=C(C)N(CC)C(=O)NC1c1c(Cl)n(C)c2ccccc12` (stereo not given), the growth is 108% in the assay on SK-MEL-2 melanoma; 98.4% in the assay on EKVX NSCLC; 102% in the assay on SN12C renal; 76.1% with UO-31 renal; 102% in the assay with TK-10 renal; 82.2% with ACHN renal. In addition, the growth in the assay with CAKI-1 renal was 61.5%; in the assay on A498 renal, 95%; with CCRF-CEM leukemia it was -28% (active); in the assay on MOLT-4 leukemia it was 93.7%; in the assay with SR leukemia it was 96.1%; with RPMI-8226 leukemia, 93.8%. Moreover, the growth was 98.2% in the assay on OVCAR-8 ovarian; 90% in the assay on OVCAR-5 ovarian; 103% in the assay with OVCAR-4 ovarian; 102% with SK-OV-3 ovarian; 98.9% in the assay on IGROV1 ovarian; 108% in the assay with OVCAR-3 ovarian. In addition, the values for the growth in the assay on HS 578T breast and in the assay with NCI/ADR-RES ovarian were 96.4% and 94.1%, respectively.

Turning to `CN(C)c1ccc(-c2nc(-c3ccccc3)c(-c3ccccc3)[nH]2)cc1`, the growth with SK-MEL-2 melanoma is 83.9%; in the assay on EKVX NSCLC, 61.1%; in the assay with SN12C renal it was 92.9%; with UO-31 renal it was 84.8%; with TK-10 renal, 99.6%; with ACHN renal, 94%. Besides, the growth is 84.6% in the assay on CAKI-1 renal; 82.4% with A498 renal; 90% in the assay with CCRF-CEM leukemia; 83.4% in the assay on MOLT-4 leukemia; 88.2% in the assay with SR leukemia; 90% in the assay on RPMI-8226 leukemia. Further, the growth in the assay with OVCAR-8 ovarian is 96.9%; with OVCAR-5 ovarian, 122%; in the assay with OVCAR-4 ovarian, 94%; in the assay on SK-OV-3 ovarian it was 83.1%; in the assay with IGROV1 ovarian it was 91.6%; in the assay with OVCAR-3 ovarian it was 114%. Moreover, the growth in the assay on HS 578T breast is 103%; with NCI/ADR-RES ovarian it was 95%.

(Values after PubChem BioAssay (NCI).)
